PubChem BioAssay (NCATS)
Values joined by “and” are separate entries in the source; they are usually repeats but may differ in a detail not shown here. Identical values can stand only once. Records with an inconclusive call do not appear. Active and inactive are the calls of the source. Unless noted, calls follow the shape of the dose curve; as a rule, active = well fitted curve in the direction sought with a large enough effect; inconclusive = small, poorly fitted or top-dose-only effect, or another doubt; inactive = no such curve, though single readings can be large; an effect the other way counts as inactive or inconclusive.

How the values were obtained:
[1] = target: Glucocorticoid receptor (Homo sapiens) (UniProt P04150); assay: GR-GFP Redistribution (AID 450;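 active = compounds whose dose series gives a full or clear partial fitted curve of increased nuclear translocation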; also: potency is read from the fitted curve at half-maximal effect); details: U2OS GR-GFP nuclear translocation, laser cytometry, 2 h
[2] = target: Glucocorticoid receptor (Homo sapiens) (UniProt P04150); assay: GR-EFC Redistribution (AID 451; calls by dose curve; also: potency is read from the fitted curve at half-maximal effect); details: CHO-K1 GR-EFC translocation, beta-gal luminescence, 2 h
In short: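 CHO-K1 cells expressing nuclear EA and GR-ED fragments of b-gal; compounds titrated up to 46 uM final, 2 h at 37 C. GR nuclear translocation read as complemented b-gal luminescence after 1 h RT detection.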

[3] = target: Mitogen-activated protein kinase 10 (Mus musculus) (UniProt Q61831); assay: JNK3 AlphaScreen Assay (AID 530; active = well fitted curve in either direction with a large enough effect, not every such curve was filed as active;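 also: kinase came from lysate of stimulated human HepG2 cells; signal reports phosphorylation of biotinylated GST-cJun 1-79 at Ser73 with 10 µM ATP; % is scaled to controls: 0 for no effect and ±100 for the full control effect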)
In short: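 Activity was read by AlphaScreen after JNK3-containing HepG2 lysate (cytokine pre-activated) phosphorylated biotinylated GST-cJun with 10 uM ATP at room temperature. Phospho-Ser73 cJun antibody with Protein-A acceptor beads provided detection.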

[4] = target: 3',5'-cyclic-AMP phosphodiesterase 4B (Homo sapiens) (UniProt Q07343); assay: qHTS Assay for Inhibitors of PDE-IV (AID 607; active = well fitted activation curve with a large enough effect in the main read-out, with a control signal flat, not every such curve was filed as active; also: % of control where 0% means no effect)
In short: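 The readout is membrane depolarisation from a cAMP-sensing CNG channel, detected with a potential dye at ex 535/em 590. Cells were HEK293-derived (endogenous PDE-IV) at 1000 cells/well, titrated up to 22.9 uM final.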

[5] = qHTS Assay for Lipid Storage Modulators (AID 1519; calls by dose curve); details: Drosophila S3 cells, BODIPY lipid droplet/cell ratio, laser cytometry, cells loaded with oleic acid; for activity change, negative = inhibition: at 57.5 µM (top of the series)
In short: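 Cells seeded at 5,000 per well were treated with compounds over a concentration series and loaded with oleic acid (400 uM, as added). Lipid droplet fluorescence (488 nm excitation, 500-530 nm channel) was read by laser-scanning cytometry and normalized to 20 uM Triacsin C.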

[6] = target: DNA dC->dU-editing enzyme APOBEC-3G (Homo sapiens) (UniProt Q9HC16); assay: qHTS for inhibitors of Vif-A3G interactions: Validation (AID 588379); also: 0% is about no effect
In short: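 Yellow fluorescence (Ex 488, Em 500-530) of Vif-coexpressing HeLa A3G-eYFP cells, scanned by Acumen cytometer, reports blocked A3G degradation. Cells plated at 700/well overnight at 37 deg C before compound addition, then a further overnight compound incubation at 37 deg C.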

[7] = system: Zika virus NS2B-NS3 protease; assay: Primary screen GU AMC qHTS for Zika virus inhibitors (AID 1347154);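 also: 0% = no-inhibitor control and -100% = no-enzyme control; nearly all actives have a fitted effect of over 70% in size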
In short: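 Unlinked Zika NS2B hydrophilic domain–NS3 protease complex at 25 nM in 10 mM Tris-HCl pH 8.0, 0.01% Tween 20, with an AMC peptide substrate. Fluorescence change (340/450 nm) over 15 min at room temperature, normalized to controls, fitted to 4-parameter Hill.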

[8] = Primary qHTS for small molecule stabilizers of the endoplasmic reticulum resident proteome: Secreted ER Calcium Modulated Protein (SERCaMP) assay (AID 1508630); also: % is scaled to controls: 0 for no effect and ±100 for the full control effect
In short: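 The SH-SY5Y reporter protocol was run at 3 concentrations up to 38.3 uM (primary) or 11 concentrations (follow-up): 16 h compound, 100 nM thapsigargin for 4 h, then extracellular luciferase luminescence.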

[9] = target: Cytochrome P450 1A2 (Homo sapiens) (UniProt P05177); assay: p450-cyp1a2 (AID 410; calls by dose curve;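 also: -100% = full effect of reference inhibitor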)
In short: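 Luminescent demethylation readout: Luciferin-ME (100uM, equal to Km) turned over by 20nM CYP1A2 for 60 min at room temperature after NADPH regeneration addition, following 10 min compound preincubation. Normalization used 57 uM furafylline as full inhibition.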

[10] = target: Ubiquitin carboxyl-terminal hydrolase 1 (Homo sapiens) (UniProt O94782); assay: Inhibitors of USP1/UAF1: Pilot qHTS (AID 504865);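 also: rhodamine fluorescence freed from ubiquitin-rhodamine substrate followed over time; top concentration of the series differs between compounds; % is scaled to controls: 0 for no effect and ±100 for the full control effect; nearly all actives have a fitted effect of over 35% in size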
In short: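 USP1/UAF1 complex (1nM) preincubated with compound 15 min at room temperature, then Ub-Rho substrate (150nM final) added. Fluorescence read kinetically at 480/540 nm, 6 reads every 60 seconds. Buffer: 50mM HEPES pH 7.8, 0.5mM EDTA, 0.1 mg/ml BSA, 1mM TCEP, 0.01% Tween-20.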

[11] = target: Lysosomal acid glucosylceramidase (Homo sapiens) (UniProt P04062); assay: Glucocerebrosidase-p2 (AID 348; in the data active = potency below about 10 µM; also: potency is read from the fitted curve at half-maximal effect); details: purified GBA, blue fluorogenic substrate, 40 min
In short: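 Normal human glucocerebrosidase (0.2 nM) with blue fluorogenic substrate (80 uM final) in citrate/phosphate pH 5.9 with 10mM sodium taurocholate, 0.01% tween-20; 40 min RT, NaOH/glycine stop; fluorescence Ex 365/Em 440; AC50 from a titration from 0.6 nM upwards.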

[12] = AP1 Signaling Pathway (AID 357; active = well fitted curve in either direction with a large enough effect, not every such curve was filed as active;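 also: ME-180 reporter cells stimulated with EGF at its EC50 level; % is scaled to controls: 0 for no effect and ±100 for the full control effect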)
In short: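 In this screen, ME-180 cells in Opti-MEM with 0.5% dialyzed FBS received EC50 EGF and compound titrations for 5 h. AP-1 reporter beta-lactamase was detected via CCF4 ratio, giving AC50 for positive and negative modulators.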

[13] = NFAT Signaling Pathway (AID 444; active = well fitted curve in either direction with a large enough effect, not every such curve was filed as active;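 also: carbachol stimulus at about its EC50 of 1 µM final; % is scaled to controls: 0 for no effect and ±100 for the full control effect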); details: Jurkat NFAT-bla M1, carbachol, beta-lactamase ratio, 5 h; at 7.69 µM (top of the series)
In short: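 Jurkat cells with NFAT-driven β-lactamase reporter and co-expressed M1 receptor, stimulated with carbachol (final 1 uM, ~EC50), compound titration, 5 h at 37 °C. CCF4 loaded 1 h at RT; 460/530 nm ratio gave %activity and AC50.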

[14] = Stat Signaling Pathway (AID 446; active = well fitted curve in either direction with a large enough effect, not every such curve was filed as active)
In short: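 Emission at 460 and 530 nm (excitation 405 nm) reports SIE-controlled beta-lactamase in ME-180 cells. Cells received compound with 40 pM IL-6 for 5 hrs at 37 C; data scaled between 300 pM IL-6 and 125 nM JAK-inhibitor controls.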

[15] = measured here: cell count channel max response
[16] = measured here: lipid channel max response

Ubiquitin carboxyl-terminal hydrolase 1 (Homo sapiens), sequence (O94782 whole entry, looked up): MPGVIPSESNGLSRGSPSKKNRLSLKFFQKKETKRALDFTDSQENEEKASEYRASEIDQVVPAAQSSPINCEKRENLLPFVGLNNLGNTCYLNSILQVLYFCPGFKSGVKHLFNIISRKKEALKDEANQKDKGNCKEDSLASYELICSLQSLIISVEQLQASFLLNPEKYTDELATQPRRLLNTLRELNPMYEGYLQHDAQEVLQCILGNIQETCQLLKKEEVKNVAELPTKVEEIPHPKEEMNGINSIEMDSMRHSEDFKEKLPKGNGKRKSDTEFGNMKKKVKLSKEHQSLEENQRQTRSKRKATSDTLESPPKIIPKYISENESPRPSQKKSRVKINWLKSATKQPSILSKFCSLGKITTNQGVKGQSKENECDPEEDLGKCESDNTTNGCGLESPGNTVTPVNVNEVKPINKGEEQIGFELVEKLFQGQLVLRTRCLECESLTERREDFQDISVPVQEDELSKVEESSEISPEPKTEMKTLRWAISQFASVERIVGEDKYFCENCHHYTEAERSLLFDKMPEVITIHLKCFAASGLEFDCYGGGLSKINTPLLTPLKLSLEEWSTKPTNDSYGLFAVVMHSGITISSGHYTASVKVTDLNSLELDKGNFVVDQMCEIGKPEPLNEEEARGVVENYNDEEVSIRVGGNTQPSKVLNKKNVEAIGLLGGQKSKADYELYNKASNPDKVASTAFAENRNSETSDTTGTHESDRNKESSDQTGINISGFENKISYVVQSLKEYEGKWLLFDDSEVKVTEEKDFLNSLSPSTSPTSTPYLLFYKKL
Glucocorticoid receptor (Homo sapiens), sequence (P04150 whole entry, looked up, the tested form may be a part): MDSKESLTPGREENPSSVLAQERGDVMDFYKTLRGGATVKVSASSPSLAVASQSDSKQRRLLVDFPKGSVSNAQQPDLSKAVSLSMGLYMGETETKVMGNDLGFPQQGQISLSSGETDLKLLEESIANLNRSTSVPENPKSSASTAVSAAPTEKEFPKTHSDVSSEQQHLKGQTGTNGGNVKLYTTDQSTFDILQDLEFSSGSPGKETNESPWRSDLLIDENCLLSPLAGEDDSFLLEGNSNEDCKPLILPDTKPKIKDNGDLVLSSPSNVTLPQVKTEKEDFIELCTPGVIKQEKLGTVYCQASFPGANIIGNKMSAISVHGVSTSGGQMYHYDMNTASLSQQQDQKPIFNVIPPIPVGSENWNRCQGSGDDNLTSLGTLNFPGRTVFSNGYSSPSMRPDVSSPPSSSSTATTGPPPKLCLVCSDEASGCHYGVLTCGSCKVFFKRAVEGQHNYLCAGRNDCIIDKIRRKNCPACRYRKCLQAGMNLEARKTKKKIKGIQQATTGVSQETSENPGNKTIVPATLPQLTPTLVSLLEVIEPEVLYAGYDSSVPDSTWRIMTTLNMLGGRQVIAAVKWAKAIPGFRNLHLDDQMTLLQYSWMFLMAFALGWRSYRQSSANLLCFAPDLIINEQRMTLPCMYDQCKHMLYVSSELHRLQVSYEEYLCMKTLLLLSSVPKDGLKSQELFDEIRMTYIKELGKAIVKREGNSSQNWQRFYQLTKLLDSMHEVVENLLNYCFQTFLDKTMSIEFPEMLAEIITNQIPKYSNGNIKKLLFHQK
3',5'-cyclic-AMP phosphodiesterase 4B (Homo sapiens), sequence (Q07343 whole entry, looked up): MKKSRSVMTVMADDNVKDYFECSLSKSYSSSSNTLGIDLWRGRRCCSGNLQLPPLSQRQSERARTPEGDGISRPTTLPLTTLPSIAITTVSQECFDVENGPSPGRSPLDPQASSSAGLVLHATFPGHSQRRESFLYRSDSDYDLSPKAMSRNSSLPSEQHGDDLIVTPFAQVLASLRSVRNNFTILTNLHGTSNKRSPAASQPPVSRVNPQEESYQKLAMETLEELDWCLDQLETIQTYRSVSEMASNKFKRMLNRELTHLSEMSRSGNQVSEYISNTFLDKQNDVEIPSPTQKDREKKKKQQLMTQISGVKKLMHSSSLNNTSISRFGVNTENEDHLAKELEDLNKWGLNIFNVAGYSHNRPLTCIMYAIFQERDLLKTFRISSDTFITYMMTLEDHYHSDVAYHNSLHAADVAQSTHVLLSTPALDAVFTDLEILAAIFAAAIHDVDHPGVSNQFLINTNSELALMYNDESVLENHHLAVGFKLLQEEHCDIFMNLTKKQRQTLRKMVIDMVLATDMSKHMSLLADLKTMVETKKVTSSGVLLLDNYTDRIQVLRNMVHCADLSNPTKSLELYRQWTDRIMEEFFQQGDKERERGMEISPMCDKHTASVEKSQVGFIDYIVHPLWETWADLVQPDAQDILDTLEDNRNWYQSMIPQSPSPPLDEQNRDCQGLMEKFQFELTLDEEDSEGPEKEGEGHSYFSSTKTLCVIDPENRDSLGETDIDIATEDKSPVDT
DNA dC->dU-editing enzyme APOBEC-3G (Homo sapiens), sequence (Q9HC16 whole entry, looked up): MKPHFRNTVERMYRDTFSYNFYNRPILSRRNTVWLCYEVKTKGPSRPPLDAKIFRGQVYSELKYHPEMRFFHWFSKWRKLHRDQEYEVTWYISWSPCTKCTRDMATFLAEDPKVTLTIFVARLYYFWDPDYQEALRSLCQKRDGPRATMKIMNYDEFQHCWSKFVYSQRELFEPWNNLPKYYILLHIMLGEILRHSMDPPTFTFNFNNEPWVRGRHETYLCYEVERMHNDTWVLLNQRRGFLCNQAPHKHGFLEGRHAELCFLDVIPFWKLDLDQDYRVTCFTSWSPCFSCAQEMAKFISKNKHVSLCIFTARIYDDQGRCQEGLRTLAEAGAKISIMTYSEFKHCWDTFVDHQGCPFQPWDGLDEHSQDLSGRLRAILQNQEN
Cytochrome P450 1A2 (Homo sapiens), sequence (P05177 whole entry, looked up): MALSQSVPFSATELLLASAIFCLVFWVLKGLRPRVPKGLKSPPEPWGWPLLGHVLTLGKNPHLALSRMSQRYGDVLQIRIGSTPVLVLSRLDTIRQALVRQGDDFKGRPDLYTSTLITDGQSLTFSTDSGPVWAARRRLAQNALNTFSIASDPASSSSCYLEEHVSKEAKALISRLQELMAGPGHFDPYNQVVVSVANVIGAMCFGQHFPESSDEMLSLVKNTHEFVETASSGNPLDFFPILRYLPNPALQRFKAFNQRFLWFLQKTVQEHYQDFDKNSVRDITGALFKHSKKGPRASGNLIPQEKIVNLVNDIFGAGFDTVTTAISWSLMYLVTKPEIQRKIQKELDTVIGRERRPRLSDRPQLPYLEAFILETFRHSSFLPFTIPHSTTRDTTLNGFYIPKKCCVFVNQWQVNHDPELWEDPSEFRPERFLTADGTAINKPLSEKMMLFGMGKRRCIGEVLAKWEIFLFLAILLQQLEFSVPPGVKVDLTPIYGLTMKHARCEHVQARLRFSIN
Lysosomal acid glucosylceramidase (Homo sapiens), sequence (P04062 whole entry, looked up): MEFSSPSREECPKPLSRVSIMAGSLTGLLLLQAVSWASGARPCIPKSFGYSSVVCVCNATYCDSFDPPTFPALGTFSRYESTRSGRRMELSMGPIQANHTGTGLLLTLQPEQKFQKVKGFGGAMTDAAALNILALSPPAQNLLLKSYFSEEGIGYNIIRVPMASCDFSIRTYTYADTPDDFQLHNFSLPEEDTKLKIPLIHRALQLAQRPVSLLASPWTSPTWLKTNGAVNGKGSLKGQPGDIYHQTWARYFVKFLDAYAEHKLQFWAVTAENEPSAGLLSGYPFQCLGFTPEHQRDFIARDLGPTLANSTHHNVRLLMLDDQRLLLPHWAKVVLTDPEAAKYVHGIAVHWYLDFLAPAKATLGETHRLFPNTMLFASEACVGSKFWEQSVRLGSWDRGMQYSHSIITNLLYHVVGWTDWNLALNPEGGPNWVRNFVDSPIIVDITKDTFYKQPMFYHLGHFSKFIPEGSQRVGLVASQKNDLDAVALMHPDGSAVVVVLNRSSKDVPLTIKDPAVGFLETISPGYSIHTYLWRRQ

Oc1ccc2c3c1O[C@H]1c4[nH]c5c(c4C[C@@]4(O)[C@@H](C2)N(CC2CC2)CC[C@]314)C[C@]1(O)[C@H]2Cc3ccc(O)c4c3[C@@]1(CCN2CC1CC1)[C@@H]5O4
inactive: Potency [1] > 46 µM | Potency [2] > 46 µM | outcome [3] | Potency [4] | activity change, negative = inhibition [5] -0.108% | Potency [6] | Potency [7] | Potency [8]
18.7%: max response [5, 16]
16.4%: max response [5, 15]

CNCCc1cnc[nH]1
inactive: Potency [9] | Potency [1] > 46 µM | activity change, negative = inhibition [5] 4.08% | Potency [10] | Potency [6] | Potency [7] | Potency [8]
-7.35%: max response [5, 15]
-3.08%: max response [5, 16]

NC[C@H](CS(=O)(=O)O)c1ccc(Cl)cc1
inactive: Potency [9] | Potency [1] > 46 µM | Potency [2] > 46 µM | activity change, negative = inhibition [5] 3.36% | Potency [6] | Potency [7] | Potency [8]
12%: max response [5, 16]
7.7%: max response [5, 15]

N[C@@H](CCP(=O)(O)O)C(=O)O
inactive: Potency [11] > 11.4 µM | activity change, negative = inhibition [12] 9.69% [at 7.69 µM] | activity change, negative = inhibition [13] 3.73% | activity, negative = inhibition [14] 11.7% [at 7.69 µM] | Potency [1] > 46 µM | Potency [2] > 46 µM and > 9.22 µM | outcome [3] | Potency [4] | activity change, negative = inhibition [5] -1.66% | Potency [6] | Potency [7] | Potency [8]
-5.2%: max response [5, 15]
-9.13%: max response [5, 16]

O=C(O)[C@@H]1C[C@H]2C[C@@H](CP(=O)(O)O)CC[C@H]2CN1
-11.2%: max response [5, 16]
-9.16%: max response [5, 15]
inactive: Potency [1] > 46 µM | Potency [2] > 46 µM | activity change, negative = inhibition [5] -1.59% | Potency [10] | Potency [6] | Potency [7] | Potency [8]

CC(C)NC[C@H](O)c1ccc(N)c(C#N)c1
26.1%: max response [5, 16]
inactive: Potency [1] > 46 µM | Potency [2] > 46 µM | outcome [3] | activity change, negative = inhibition [5] 11.2% | Potency [10] | Potency [6] | Potency [7] | Potency [8]
17.3%: max response [5, 15]

O=C(O)/C=C\CO
inactive: Potency [1] > 46 µM | outcome [3] | Potency [4] | activity change, negative = inhibition [5] 3.52% | Potency [10] | Potency [6] | Potency [7] | Potency [8]
-10.2%: max response [5, 15]
-9.77%: max response [5, 16]
